# From PubChem BioAssay
# MazF activator – increases E. coli MazEF RNase cleavage of RNA. P0AE70. FAM/BHQ RNA-DNA oligo cleavage fluorescence, 5 h. activation, % at 20 µM. 0.32% of 350,000 active; in the data active means activation above about 50%
# Target sequence (P0AE70 whole entry, looked up): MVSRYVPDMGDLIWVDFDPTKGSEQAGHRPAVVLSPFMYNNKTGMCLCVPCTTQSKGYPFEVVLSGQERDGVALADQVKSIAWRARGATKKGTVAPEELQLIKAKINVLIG
# Anthrax LF inh2 – blocks Bacillus anthracis lethal factor protease; P15917; 0.12% of 360,000 active; AID 588501; inhibition, % at 10 µM; multiplex microsphere protease cleavage assay, LF; further: plate controls were buffer without enzyme for full effect and enzyme alone for no effect
# BoNT A protease – inhibitors of Botulinum neurotoxin A light chain protease. multiplex microsphere protease substrate cleavage, flow cytometry. 0.17% of 360,000 active. inhibition, % at 10 µM; further: plate controls were buffer without enzyme for full effect and enzyme alone for no effect
# Vc quorum ag – quorum light induction in luxS cqsA deficient V. cholerae. activation, % at 18.7 µM. 0.16% of 350,000 active. AID 588436. V. cholerae BH1578 lux reporter, luminescence, 6 h; in the data active means activation mostly above about 9.7%, no sharp cut-off; inconclusive means no clear call, values can overlap the other calls; inactive means mostly below about 3.7%
# BoNT F protease – blocks Botulinum neurotoxin F light chain protease; Multiplex microsphere protease cleavage assay, flow cytometry; 0.22% of 360,000 active; inhibition, % at 10 µM; AID 588497; in the data active means inhibition above about 35%, passing the limit was not always enough; inconclusive means no clear call, values can overlap the other calls; further: plate controls were buffer without enzyme for full effect and enzyme alone for no effect
# Autofluor counter – compound fluorescence in toxin protease inhibitor counterscreen; compound autofluorescence counterscreen, microsphere flow cytometry; active compounds read high; fluorescence intensity (test concentration not listed); 3.1% of 360,000 active; AID 624483; in the data active means fluorescence intensity above about 16000; inconclusive means no clear call, values can overlap the other calls
# * hit, by the source's call; i = inactive; ? = inconclusive; . = not tested or not shown. Most compounds without a hit are left out; they make up all but 3.9% or so of the library. Unless noted, no stated cut-off is given here; in the data, active means inhibition above about 30%; inconclusive means no clear call, values can overlap the other calls; inactive means below that.
SMILES,MazF activator,Anthrax LF inh2,BoNT A protease,Vc quorum ag,BoNT F protease,Autofluor counter
COC(=O)CCS(=O)(=O)c1nc(-c2ccccc2)cc(C(F)(F)F)n1,1,-1,2,i,2,21982*
COc1ccc(OC)c(S(=O)(=O)Nc2cccc(F)c2)c1,6,-1,-1,-1,1,16709*
O=C(Cc1ccc([N+](=O)[O-])cc1)N1N=C(C2CC2)CC1(O)C(F)(F)F (stereo not given),8,1,0,0,1,4304
O=C(c1cccnc1)N1CCCc2ccccc21,-3,-2,0,-1,-2,20718*
O=C1NC[C@@H](CCCCN2C[C@H](Cc3ccc(O)cc3)N(Cc3ccccc3)C(=O)C2=O)N(CC2CCCCC2)C1=O,.,0,0,.,-2,5908
Cc1nn(Cc2ccccc2)c(Cl)c1C(=O)NCc1ccc(C)n1C,-2,-7,?,i,2,19508*
CCOC(=O)C1(C)CCN1C(=O)c1ccc2c(c1)CCO2 (stereo not given),.,-4,0,-1,4,4058
Cc1c(C(=O)NCc2cccnc2)oc2ccccc12,3,-1,-1,i,-3,23977*
COc1cc(/C=C2\C(=O)N(c3cccc(C(=O)O)c3)N=C2C)ccc1OCc1ccccc1,-9,-9,0,-1,-1,3783
COc1ccccc1C(=O)Nc1ccc2c(c1)nc(CCNC(=O)c1ccccc1)n2C,13,-1,2,i,-10,4137
CN(Cc1cccs1)C(=O)c1ccc(Cl)c(S(=O)(=O)N2CCCCCC2)c1,-4,-4,0,i,-2,3851
COC(=O)c1sc(NC(=S)NC(=O)c2ccccc2)nc1C,6,0,0,3,-6,2626
Cc1ccc(OCc2ccc(C(=O)NCc3cccnc3)cc2)cc1C,-6,0,-1,0,-8,2621
FC(F)(F)c1ccc2c(c1)n(Cc1ccccc1)c1[n+]2CCCCC1,1,-2,7,i,17,20850*
COC(=O)c1sc(NC(=O)c2oc3ccccc3c2C)nc1C,3,-5,0,2,-3,2993
COC(=O)c1ccc(C(=O)OC)c(NC(=O)CN2CCCCC2)c1,2,0,0,i,-3,2051
O=S1(=O)N[C@H](Cc2ccccc2)COc2cc(N3CCC[C@@H]3CO)ccc21,.,-1,0,.,1,4274
O=C(O)CSc1nnc(C2COc3ccccc3O2)n1-c1ccccc1 (stereo not given),6,-2,1,-1,3,19815*
Cc1cc(/C=C2\C(=O)NC(=O)N(c3ccc(Br)cc3)C2=O)c(C)n1C,87*,-1,0,0,-4,2729
Clc1ccc(OCc2nnc(SCc3nnc(-c4ccccc4)o3)o2)c(Cl)c1,-7,0,-2,6,-4,17010*
COc1ccc(NC(=O)c2cc(-c3ccccc3)oc2C)cc1,2,-2,0,0,-2,2011
CSc1ccc(/C=N/NC(=O)c2cccs2)cc1,0,?,0,-1,45*,3499
COc1ccccc1Oc1ccc(S(=O)(=O)NCc2ccccn2)cc1,-2,1,-1,i,1,23518*
COc1ccc(OC(C)C(=O)NC2CCCCCCC2)cc1 (stereo not given),-2,-1,-2,-2,-7,4905
CCCc1nc2ccc(C)cn2c1Cc1ccccc1C(F)(F)F,.,0,1,.,-9,6409
SMILES,MazF activator,Anthrax LF inh2,BoNT A protease,Vc quorum ag,BoNT F protease,Autofluor counter
CCN(c1ccc(OC)cc1)S(=O)(=O)c1nnc(NC(=O)c2ccc(C)cc2)s1,0,-5,0,0,-2,5444
CCOC(=O)[C@]12CCCC=C1N(Cc1cccc3ccccc13)C(=O)[C@H](CC(=O)N1CCN(C(=O)C3CC3)CC1)C2,.,3,0,.,-1,5453
Cc1nc(C(=O)Nc2cccc(Cl)c2)nn1-c1cc(OC(C)C)c(Cl)cc1Cl,-1,0,?,i,-4,23251*
Cc1cc2ccccc2c(=O)n1CC(=O)NCC(=O)N1CCN(c2ccccc2)CC1,3,-3,-3,i,-5,23551*
COC(=O)c1ccc(Cn2cnc3c(Cl)ncnc32)cc1,4,-3,0,-1,4,2846
CC1(C(=O)NCc2ccco2)CCN1C(=O)C1(c2ccccc2)CC1 (stereo not given),.,0,-1,1,-10,3980
CCc1ccc2nc(SCC(=O)N3CC(=O)Nc4ccccc43)c(C#N)cc2c1,83*,-1,0,0,12,4466
COc1ccc(CN2C(=NC(=O)c3ccccc3)SC3CS(=O)(=O)CC32)cc1 (stereo not given),-3,-4,0,-1,0,4209
COC(=O)c1ccc(NC(=O)COc2ccc([N+](=O)[O-])cc2)cc1,-3,.,.,1,.,.
COc1cc(C(=O)NCC(C)C)cc(OC)c1OC,0,-2,-1,-3,-1,16687*
Cc1cccc(OCCCc2c(C)n[nH]c2C)c1,2,0,?,-1,1,22053*
O=C(COc1ccc([N+](=O)[O-])cc1)Nc1ccccc1C(=O)NC1CC1,-7,-5,-2,i,-11,?
COC(=O)Nc1ccc(S(=O)(=O)N2CCCc3cccc(O)c32)cc1,-5,-3,1,i,-3,2979
COc1cc(OC)cc(-c2nnc(SCc3cccc(C(=O)O)c3)o2)c1,2,0,2,i,1,22846*
Fc1ccccc1/C=C1\CCCC2=C1Nc1nnnn1C2c1ccccc1F (stereo not given),-2,1,0,-1,1,22685*
COc1cccc(NC(=O)C2CCN(c3ncccn3)CC2)c1,7,0,0,0,-1,9076
CCCCNC(=O)Nc1ccccc1C(=O)Nc1ccc(OC)cc1,-5,-1,0,i,5,2230
CC(Nn1cnnc1)c1cc(Cl)ccc1O (stereo not given),-23,0,0,0,-4,3629
CCOc1ccc(C(CC(=O)O)NC(=O)C(CC)c2ccccc2)cc1 (stereo not given),2,-1,-4,i,2,3918
Cn1c(CN2CCCC2)nc2cc(NC(=O)c3ccc(Cl)cc3)ccc21,0,-6,1,2,0,3884
Cc1nc(=O)c(-c2ccccc2)c(C)n1-c1ccc(S(N)(=O)=O)cc1,7,-2,0,-1,2,2396
COc1cc(C(=O)Nc2ccc(S(=O)(=O)N3CCc4ccccc43)cc2)cc(OC)c1OC,-4,0,-2,-5,-3,18077*
CCn1c(SCC(=O)NC2CCCCC2)nnc1-c1cccs1,1,-17,4,i,3,20887*
CCOC(=O)C(C)Sc1nnc2n1C(C)(C)Cc1ccccc1-2 (stereo not given),-6,-4,?,i,-9,24062*
